The list is not random: actives were taken first. Their share in the collection is about 1.6%.
Glyco luc inh = blocks N-linked glycosylation in D54 reporter cells | 0.23% of 360,000 active | D54 ERlucT glycosylation luciferase reporter, 24 h; percent of 100 nM tunicamycin response | reporter increase, % at 12.5 µM | AID 588692;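 active = mean luciferase reporter signal, scaled so untreated is 0 and the glycosylation-blocking control 100, at or above a set limit in every replicate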;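 also: luciferase carries N-glycosylation sites so blocking glycosylation raises the light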
Myeloid diff 2 = myeloid differentiation induction. ER-HoxA9 myeloid progenitors, lysozyme-GFP differentiation, flow cytometry. 1% of 360,000 active. AID 624256. calls only at 10 µM;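 active = normalized GFP-positive differentiation at or above the plate's own cutoff, the solvent-only control mean plus 3 SD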;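 also: cells exposed to compound for four days before flow analysis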
Vif inh = inhibitors of HIV Vif; HEK293T cells, Vif self-association by quenched fluorescence, imaging, 24 h; inhibition, % at 7.49 µM; 0.35% of 340,000 active; in the data active = inhibition above about 50%, passing the limit was not always enough
ABCB6 inh 2 = blocks the human ABCB6 transporter. Q9NP58. 0.19% of 360,000 active. fluorescence ratio to DMSO, % at 10 µM. AID 602162. K562-ABCB6 porphyrin accumulation, flow cytometry, 1 h; active compounds read low;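 active = fluorescence ratio to DMSO below 75%, the collection mean minus 3 SD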;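 also: signal is porphyrin accumulated inside mitochondria; lower ratio means ABCB6 inhibition with less porphyrin fluorescence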
RAD54 inh = inhibitors of human RAD54 branch migration; inhibition, % at 10.4 µM; 0.14% of 360,000 active; RAD54 Holliday junction branch migration, FAM/BHQ fluorescence; Q92698;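 active = mean normalized replicate activity at least 40 and at least half of replicates scoring 40 or more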;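 also: inhibitors cause a drop in the FAM fluorescence signal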
Target sequence (Q92698 whole entry, looked up): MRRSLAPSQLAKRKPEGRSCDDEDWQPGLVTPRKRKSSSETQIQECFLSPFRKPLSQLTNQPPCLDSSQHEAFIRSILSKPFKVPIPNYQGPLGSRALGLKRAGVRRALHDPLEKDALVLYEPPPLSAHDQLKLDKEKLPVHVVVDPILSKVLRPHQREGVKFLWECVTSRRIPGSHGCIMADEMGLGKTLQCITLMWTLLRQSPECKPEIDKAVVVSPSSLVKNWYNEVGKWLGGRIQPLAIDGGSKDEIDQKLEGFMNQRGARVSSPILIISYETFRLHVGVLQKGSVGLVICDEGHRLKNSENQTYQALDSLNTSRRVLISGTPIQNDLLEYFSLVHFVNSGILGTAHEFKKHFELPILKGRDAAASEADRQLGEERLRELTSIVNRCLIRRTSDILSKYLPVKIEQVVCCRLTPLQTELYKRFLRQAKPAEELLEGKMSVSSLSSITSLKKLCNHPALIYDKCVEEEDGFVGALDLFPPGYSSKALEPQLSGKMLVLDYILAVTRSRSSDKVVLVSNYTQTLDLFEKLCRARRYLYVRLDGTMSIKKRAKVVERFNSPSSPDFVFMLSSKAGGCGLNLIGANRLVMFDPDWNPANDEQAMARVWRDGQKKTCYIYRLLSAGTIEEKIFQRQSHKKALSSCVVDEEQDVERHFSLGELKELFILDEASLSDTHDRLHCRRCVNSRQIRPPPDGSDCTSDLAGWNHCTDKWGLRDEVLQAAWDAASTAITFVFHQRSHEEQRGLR
Of the large screens only hits and unclear results are named; the others gave an inactive call.

C[C@H](O)C#Cc1ccc2c(c1)O[C@@H](CN(C)C(=O)c1ccncc1)[C@H](C)CN([C@H](C)CO)S2(=O)=O	none (no result: Glyco luc inh, Myeloid diff 2, Vif inh, ABCB6 inh 2)
COc1ccc(NC(=O)C2(C)Cc3c(-c4ccc(NC(C)=O)cc4)ccnc3O2)cn1 (stereo unspecified)	none
CN(Cc1ccccc1)C(=O)C1CCN(S(=O)(=O)c2ccc3nc4c(c(C(=O)O)c3c2)CCCC4)CC1	Vif inh 69
C[C@@H]1CCCCO[C@@H](CN(C)C(=O)Nc2ccccc2)[C@H](C)CN([C@@H](C)CO)C(=O)c2cc(NS(=O)(=O)c3ccc(Cl)cc3)ccc2O1	none (no result: Glyco luc inh, Myeloid diff 2, Vif inh, ABCB6 inh 2)
O=C(CCCCCN1C(=O)c2ccccc2C1=O)Nc1ccccc1	none
COc1cccc(-c2cn(CC[C@H]3CC[C@@H](NC(=O)CC4CC4)[C@@H](CO)O3)nn2)c1	none (no result: Glyco luc inh, Myeloid diff 2, Vif inh, ABCB6 inh 2)
c1ccc(Nc2ccc3c4c(cccc24)CC3)cc1	Myeloid diff 2 active, Vif inh 111
COc1ccccc1C1CCN(Cc2ccc(Cl)c(Cl)c2)CC1	none
C=CC[C@@H](CC(=O)N(CCO)Cc1ccccc1)C(=O)N[C@H](COC(=O)[C@@H](CC=C)Cc1ccc(F)cc1)C(C)(C)C	Vif inh 55
COc1ccc(C(=O)Nc2ccc(N3CCN(C(=O)C(C)C)CC3)cc2)cc1[N+](=O)[O-]	Vif inh 63.5 (no result: RAD54 inh)
CCC(=O)NC[C@H]1[C@H](c2ccc(-c3cccc(F)c3)cc2)[C@@H](CO)N1C(=O)CC	none (no result: Glyco luc inh, Myeloid diff 2, Vif inh, ABCB6 inh 2)
Cc1cc(OCC(=O)Nc2ccc(N3CCN(C(=O)c4ccco4)CC3)cc2)cc(C)c1Cl	none (no result: Myeloid diff 2, RAD54 inh)
O=C(NCCc1ccccc1)c1ccccc1NC(=O)C1CC=CCC1C(=O)O (stereo unspecified)	none (no result: RAD54 inh)
COc1ccc(C(=O)Nc2ccc(N3CCN(C)CC3)cc2)cc1[N+](=O)[O-]	none (no result: RAD54 inh)
N#C/C(=C/c1ccc(N2CCOCC2)o1)c1ccc(Br)cc1	Glyco luc inh inconclusive, Myeloid diff 2 active (no result: RAD54 inh)
c1ccc2c(c1)NCC1CCCN21 (stereo unspecified)	Myeloid diff 2 active (no result: Vif inh)
CCOCCn1ccc2c(OCC(=O)Nc3ccc(OC)cc3OC)cccc2c1=O	Myeloid diff 2 active
Cc1nc(Nc2nc(-c3ccccc3)cc(=O)[nH]2)nc2ccccc12	Glyco luc inh 102.6
Cc1cc(/C=C2\SC(=S)N(Cc3ccco3)C2=O)c(C)n1-c1cccnc1	Myeloid diff 2 active, Vif inh 187
CN(C)c1ccc2c(c1)[C@@H]1C[C@@H](CC(=O)NCCN3CCCCC3)O[C@H](CO)[C@@H]1O2	RAD54 inh 55 (no result: Glyco luc inh, Myeloid diff 2, Vif inh, ABCB6 inh 2)
CC(C)(C)c1ccc(C(=O)NNC(=O)CCc2ccccc2)cc1	Myeloid diff 2 active
CC(C)Nc1nc(NC(C)C)nc(NS(=O)(=O)c2ccc(N)cc2)n1	none
CN(c1ccc(C(=O)N2CCN(Cc3ccccc3)CC2)cc1)S(=O)(=O)c1ccccc1	Myeloid diff 2 active
COc1ccc(NC(=O)Nc2ccc3c(c2)CC(=O)N([C@@H](C)CO)C[C@H](C)[C@H](CN(C)S(=O)(=O)c2cccs2)O3)cc1	none (no result: Glyco luc inh, Myeloid diff 2, Vif inh, ABCB6 inh 2)
CCC(=O)Nc1ccc2c(c1)C(=O)N(C)C[C@@H](OC)[C@H](C)CN(C(=O)Cc1ccccn1)[C@H](C)CO2	none (no result: Glyco luc inh, Myeloid diff 2, Vif inh, ABCB6 inh 2)
Cc1nc(Sc2nnnn2C)c2c3c(sc2n1)CCC3	Vif inh 97
COc1ccc(-n2c(Cc3cccn3C)nnc2SCC(=O)Nc2ccccc2)cc1	none
COCC(=O)Nc1ccc2c(c1)[C@H]1C[C@@H](CC(=O)NCc3cccc(F)c3)O[C@H](CO)[C@H]1O2	none (no result: Glyco luc inh, Myeloid diff 2, Vif inh, ABCB6 inh 2)
COc1ccc2c(c1)[C@H]1[C@H](CO2)[C@H](c2ccccc2)[C@]2(C)C(=O)Nc3cc(Cl)ccc3C(=O)N12	Glyco luc inh 64
C[C@H]1CN([C@@H](C)CO)C(=O)Cc2cc(NS(=O)(=O)c3cn(C)cn3)ccc2O[C@@H]1CN(C)C(=O)Nc1ccccc1	none (no result: Glyco luc inh, Myeloid diff 2, Vif inh, ABCB6 inh 2)
Cc1ccc(OCC(=O)Nc2ccc(N3CCN(C(=O)c4ccco4)CC3)cc2)cc1C	Myeloid diff 2 active (no result: RAD54 inh)
CCOC(=O)c1oc2ccc(S(=O)(=O)n3nc(-c4ccccc4)cc3N)cc2c1C	Myeloid diff 2 active
COc1ccc2c(c1)[C@H]1[C@H](CO2)[C@H](c2ccccc2)[C@]2(C)C(=O)Nc3cc(C)ccc3C(=O)N12	Glyco luc inh 51
O=C(Nc1ccccc1)Nc1ccc2c(c1)[C@H]1C[C@@H](CC(=O)N3CCOCC3)O[C@H](CO)[C@H]1O2	none (no result: Glyco luc inh, Myeloid diff 2, Vif inh, ABCB6 inh 2)
NNC(=O)c1sc(-c2ccc(Cl)cc2)cc1N	Myeloid diff 2 active
COc1ccc(OC)c2cc3ccccc3cc12	Myeloid diff 2 active
O=C(Nc1ccc(Cl)cc1)N[C@H]1CC[C@@H](CCn2cc(Cc3ccccc3)nn2)O[C@H]1CO	none (no result: Glyco luc inh, Myeloid diff 2, Vif inh, ABCB6 inh 2)
COc1ccc2cc1Oc1ccc(cc1)C[C@H]1c3c(cc(OC)c4c3Oc3c(ccc5c3[C@H](C2)N(C)CC5)O4)CCN1C	Myeloid diff 2 inconclusive, RAD54 inh 74.4
CO[C@H]1CN(C)C(=O)c2cc(NC(=O)c3ccc4c(c3)OCO4)ccc2OC[C@@H](C)NC[C@H]1C	none (no result: Glyco luc inh, Myeloid diff 2, Vif inh, ABCB6 inh 2)
O=C(c1ccc(Cl)c(S(=O)(=O)N2CCCCC2)c1)N1CCN(Cc2ccccc2)CC1	Glyco luc inh 28.7
Cc1onc(-c2ccccc2Cl)c1C(=O)NCc1ccccc1	none
CC(C)NC(=O)N1C[C@H]2[C@@H](c3ccccc31)[C@H](CO)N2C(=O)c1ccncc1	none (no result: Glyco luc inh, Myeloid diff 2, Vif inh, ABCB6 inh 2)
COc1cc(OC)cc(-c2nnc(SCC(=O)N(Cc3ccccc3)C(C)(C)C)o2)c1	Myeloid diff 2 active
CC1Cc2ccccc2N1C(=S)Nc1ccc(S(N)(=O)=O)cc1 (stereo unspecified)	Myeloid diff 2 active (no result: RAD54 inh)
CN(C)CC(=O)Nc1ccc2c(c1)[C@H]1C[C@@H](CC(=O)NCc3cccc(F)c3)O[C@H](CO)[C@H]1O2	none (no result: Glyco luc inh, Myeloid diff 2, Vif inh, ABCB6 inh 2)
COc1ccccc1CNC(=S)NC1CCCC1	ABCB6 inh 2 69
O=[N+]([O-])c1ccc(Nc2ccccc2O)c([N+](=O)[O-])c1	Myeloid diff 2 active
CN(C)c1ccc(C=Cc2ccnc3c(O)cccc23)cc1	Vif inh 50.9 (no result: Myeloid diff 2)
O=C([C@H]1[C@H](CO)[C@H]2Cn3c(ccc(-c4ccncc4)c3=O)[C@H]2N1CCC(F)(F)F)N1CCCCC1	none (no result: Glyco luc inh, Myeloid diff 2, Vif inh, ABCB6 inh 2)
Brc1ccc(C=Nc2ccc(Nc3ccccc3)cc2)s1	Myeloid diff 2 active (no result: RAD54 inh)
COCC(=O)OC/C(O)=C(\C#N)c1nc2ccccc2[nH]1	Glyco luc inh 32
CCCn1cc(S(=O)(=O)c2ccc(F)cc2)c(=O)c2cc(OCC)ccc21	Myeloid diff 2 active
CN(C)CCNC(=S)Nc1ccccc1Cl	Vif inh 64.9
CC(=O)Oc1cc2c(C(=O)NCc3ccncc3)c(C)oc2c2ccccc12	Myeloid diff 2 active (no result: Vif inh)
O=C(Nc1ccc(Cl)c(Cl)c1)N[C@@H]1CC[C@H](CCNC(=O)c2ccc(F)cc2)O[C@@H]1CO	none (no result: Glyco luc inh, Myeloid diff 2, Vif inh, ABCB6 inh 2)
CC1=C(C(=O)Nc2cccc(C(=O)NC3CCCC(C)C3C)c2)SCCO1 (stereo unspecified)	Myeloid diff 2 active
COc1ccccc1C1CCN(Cc2ccc(Cl)cc2Cl)CC1	none (no result: Vif inh)
